Source: ChEMBL document CHEMBL3988442, “University of Dundee, Small-Polar-MMV Screening Library” (2021)
The whole screen tested about 48,000 compounds, of which about 13,000 (27%) showed an effect of 50% or more. This is one part of the list.

What follows are compounds tested on Wolbachia pipientis (assay: Anti-Wolbachia Cell-Based Screen). Details: 5 µM.
Assay type: functional
Parameters: scale not given: in the data most compounds retested in dose-response had high values

SMILES | Percent Effect [%]
Cc1ccc(N2CCCN(C(=O)c3cc(CC(C)C)n[nH]3)CC2)nn1 | 3.453
COc1ccc(N(C)C(=O)C2CN(C)CCO2)cc1Cl (stereo not given) | 4.765
Cc1cc(-c2c[nH]nc2C2CCCCN2C(=O)c2ccccc2)on1 (stereo not given) | 116.8
CCc1ccc(C(=O)NC2CCN(c3ccn(C)n3)C2)o1 (stereo not given) | -10.19
Cc1ccc(-c2nc(CNC3CCc4ncnn4C3)co2)cc1 (stereo not given) | 77.78
Cc1ccccc1CC1(CO)CCCN(c2ncncc2C(C)C)C1 (stereo not given) | 2.064
Cc1ccc(CN2C[C@H]3CN(Cc4ccccc4Cl)CCN3C2=O)cc1 | 5.801
CC(C)CN1CC(c2nc(-c3ccc(F)cc3)c[nH]2)CC1=O (stereo not given) | -3.521
O=C(O)CCc1cccc(C2CCCN2Cc2cccc(Cl)c2)n1 (stereo not given) | 91.67
COc1ccccc1CN(Cc1nc(CC(C)C)no1)C1CC1 | 68.8
O=C(c1cccc(Cn2ccnc2)c1)N1CCCC(n2ccnc2)C1 (stereo not given) | 0.5166
Cc1cc(CN2CCN(c3ccc4nncn4n3)CC2)no1 | 96.25
CCCc1cc(NCc2nc(COC)no2)n2nccc2n1 | -5.978
Cn1cc(C2CC(=O)NC23CCN(C(=O)C2CC=CC2)CC3)cn1 (stereo not given) | 98.1
CSc1nccn1-c1cccc(C(=O)NCCC(=O)NC(C)C)c1 | 87.94
CCN1C(=O)CC(c2cnn(C)c2)C12CCN(C(=O)c1ccc[nH]1)CC2 (stereo not given) | 13.05
CN(C)c1cc(CNC(=O)c2ccc(=O)[nH]n2)ccn1 | 0.8371
CN(C)c1cc(CNC(=O)c2cc(Cl)ccn2)ccn1 | 157.2
O=C(O)CC(O)(CC(=O)O)C(=O)O.c1cncc(-c2nccc(CN3CCCC3)n2)c1 | -12.77
Cn1ccc(N2CCCC(NC(=O)c3ccc(Cl)o3)C2=O)n1 (stereo not given) | -25.47
CNC(=O)c1nc(Cn2ncc3ccccc3c2=O)no1 | -11.19
CC(C)C(=O)NCc1ccnc(Oc2ccc(F)cc2)c1 | -7.223
Cc1cc(CN2CC3(CCN(C(=O)C4CC4)CC3)CC2C(=O)O)oc1C (stereo not given) | -14.13
Cc1nc(CN2CCOCC23CCN(c2ccc(C#N)cc2)CC3)cs1.O=C(O)C(F)(F)F | -24.99
CCc1nc(C)c(CN2CCOC(CCCC(C)C)C2)[nH]1 (stereo not given) | -5.664
Cc1cnn(CC2CN(CC(=O)NCCc3cccs3)CCO2)c1 (stereo not given) | -8.737
CCC(NCc1cc[nH]n1)c1nc(C(F)(F)F)cs1 (stereo not given) | -5.752

SMILES | Percent Effect [%]
O=C(c1ccc[nH]1)N1CCCC2(CCN(c3ccsc3)C2=O)C1 (stereo not given) | -3.1
COCc1nccc(C2CCCN(Cc3ccc(C#N)cc3F)C2)n1 (stereo not given) | 7.365
CN1CCCC[C@@H]2[C@H]1[C@@H](c1ccccc1)CCN2C(=O)c1cccnc1 | 94.07
CSCCC(=O)N1CCCCC1CCn1cccn1 (stereo not given) | -3.819
CC(=O)NC1CCCc2c1[nH]c1ccc(F)cc21 (stereo not given) | 97.09
O=S(=O)(c1cc(F)ccc1F)N1CCCC1c1ccco1 (stereo not given) | 90.48
Cn1ccc2c(-c3cc(N4CCCCC4)ncn3)ccnc21 | 102.2
CCn1cnnc1CNC(=O)N1CCN(c2ccccc2OC)CC1 | 95.25
CCC1=N[C@@]2(CC[C@@H]3CN(C(=O)Nc4ccc(F)cc4)C[C@@H]32)C(=O)N1 | -8.843
CN(C)c1cc2c(nn1)CCN(C(=O)c1cc3c(s1)CCOC3)C2 | -8.36
Cc1cc(C)nc(C2CCCN2C(=O)c2cnccn2)n1 (stereo not given) | 104.9
Cc1cnc(C)c(-c2cc(O)c3c(c2)CN(Cc2nccs2)CCO3)n1 | 17.73
Cn1ncc2c1CCCC2NCc1cccnc1 (stereo not given) | 87.53
CS(=O)(=O)N1CCc2[nH]cnc2C12CCN(C(=O)c1ccc[nH]1)CC2 | 5.069
Cc1cc(SC(C)(C)C)ccc1NC(=O)CNC(N)=O | -8.144
Cc1ccccc1C(=O)N1Cc2c(Cn3ccnc3)nn(C)c2C1.O=C(O)C(F)(F)F | -9.207
COc1ccc(C(=O)NC2CC2)c(OC)c1 | 17.15
CC(C)C1CN(C(=O)c2ccc(N3CCCC3)nc2)CCS1 (stereo not given) | -8.119
Cc1nc(CN2CCCn3nc(CNC(=O)C4CCC4)cc3C2)co1 | -9.719
Cn1cc(C(=O)N2CCN(c3ccccc3)CC2)ccc1=O | -6.133
CC(CC(=O)NCCS(N)(=O)=O)C1CCCCC1 (stereo not given) | 93.71
CN[C@@H](C)C(=O)N(Cc1cccc(C)c1)Cc1ccccc1OC | 4.64
CC(C)(C)C(O)CN1CCN(Cc2ccc(C#N)cc2)CC1 (stereo not given) | 1.533
C[C@@H]1CN(c2ccc(Cl)cn2)CC[C@@]1(O)C1CCOCC1 | 111.4
Cc1nnc(C(C)N2CCN(Cc3ccc4c(c3)OCO4)CC2)o1 (stereo not given) | 12.94
Cc1cc2c(=O)n3c(nc2s1)CCN(Cc1cncn1C)CC3.Cl | 111.2
Cc1csc(CNc2cnn(CC(F)(F)F)c2)n1 | 0.5328

SMILES | Percent Effect [%]
CCN1C(=O)CC[C@@H]2[C@H]1CCN2C(=O)Cc1cccc(OC)c1 | -2.508
COc1cccc(C(=O)NCC(c2cccn2C)N2CCCC2)c1OC (stereo not given) | 106.1
Cc1ccc(S(C)(=O)=O)cc1C(=O)NS(=O)(=O)c1ccc(Cl)cc1 | -5.911
Cc1ccc(CN2CCC3(CCC3NS(=O)(=O)c3ccccc3)CC2)o1.O=C(O)C(F)(F)F (stereo not given) | -9.512
Nc1ncc(CN2CCC(CCC(=O)NC3CC3)CC2)cn1 | 2.927
Cc1ccc(C)c(Oc2ccc(CNC(=O)C3CNC(=O)N3)cn2)c1 (stereo not given) | -1.964
Cc1noc([C@@H]2C[C@H]3CN(CC4CCOCC4)C[C@H]3O2)n1.O=C(O)C(F)(F)F | 45.83
Cc1ccccc1OCCC(=O)OC(C)C(=O)Nc1sccc1C(N)=O (stereo not given) | 15.81
Cc1cc(C)nc(CN(C)C(=O)C(c2cccnc2)N2CCCC2)c1 (stereo not given) | 24.45
CN(Cc1ccncn1)c1nccc(CCC(F)(F)F)n1 | 2.558
CCn1nc2c(cc1=O)CN(Cc1nnc(C3CC3)o1)CC2 | 14.78
CCCc1nnc([C@H]2CCN(Cc3ncc[nH]3)C2)o1 | 2.62
Cc1ccc(S(=O)(=O)NCc2cnn(C)c2)c(F)c1 | 1.109
Cc1ccc(-n2nnc(CC(=O)N3CCOCC3)c2C)cc1 | -5.261
O=C(NCc1ccccn1)NCC(c1ccco1)N1CCCCC1 (stereo not given) | 12.69
CCOC(=O)CNC(=O)C1CN(C(=O)c2cnccn2)C1 | 12.27
O=C(Nc1ccnc(OC2CCOC2)c1)c1cccs1 (stereo not given) | -9.418
Cc1nc(CN(C)C2CCN(Cc3nnc(C4CC4)o3)C2)no1 (stereo not given) | 115.8
Cc1nc(C)c(C)c(N2CCC(NCCOc3ccccc3)CC2)n1 | 8.772
CN(C)S(=O)(=O)N1CC[C@]2(C[C@@H](OCC3CC3)CO2)C1 | 9.447
CC(=O)NCC(=O)N1CCCC2(CCC(=O)N(CCc3c[nH]cn3)C2)C1 (stereo not given) | 7.336
CC(Cn1cncn1)NC(=O)NCC(C)(C)c1ccc(F)cc1 (stereo not given) | 10.62
CN(C)CC1(O)CCN(C(=O)Cc2ccc3ccccc3c2)C1 (stereo not given) | 131.3
O=C(C1CCCC1)N1CCCC(c2cccc(-n3ccnc3)n2)C1 (stereo not given) | 109.1
O=C(NC[C@H]1COCc2nc3cc(F)ccc3n21)c1cccnc1 | -2.363
CN1CCN(C(=O)N2CCCC2)Cc2cccnc21 | -1.039
O=C(NC1CC1)[C@H]1[C@@H]2CN(Cc3ccc(-c4ccn[nH]4)s3)C[C@@H]21 | -3.84

SMILES | Percent Effect [%]
COCCN(C)C[C@@H]1CCC[C@@H]2CN(Cc3ccc(OC)nc3)C[C@@H]21.O=C(O)C(F)(F)F.O=C(O)C(F)(F)F | 8.299
CC(C)c1ncncc1C(=O)NCCN1CCCS1(=O)=O | -1.199
FC(F)(F)c1ccc(-c2c[nH]c([C@@H]3COCCN3)n2)cc1 | -4.53
COc1ccc(N(C(=O)c2ccccn2)C(C)C)cc1F | 1.663
COc1ccc(NC(=O)N2CCCCC2c2ncc[nH]2)cc1 (stereo not given) | 18.67
CN(C)C(=O)CN1CCC2(CCCN(c3ncc(F)cn3)C2)C1=O (stereo not given) | -17.79
COc1ccc2c(C(=O)N(C)C)cc(-c3cnc(N)nc3)nc2c1 | -11.66
CCCn1[nH]cc/c1=N\C(=O)CN1CCCC1c1c(C)nn(C)c1C (stereo not given) | -11.65
COc1ccc(OC)c(CNCc2ccnc(N3CCOCC3)c2)c1 | 119.2
CC(C)=CCN1CCN(C(C)c2cccnc2)CC1 (stereo not given) | 2.838
CC1N(c2cnn(C)c2)C(=O)COC12CCN(CC1CC1)CC2.O=C(O)C(F)(F)F (stereo not given) | 102.9
Cc1cccc(CN2CC3(CCN(C(=O)N(C)C)CC3)OCC2=O)n1.O=C(O)C(F)(F)F | 105.7
CCc1ccc(C(=O)N(CC)Cc2ccoc2)cc1S(C)(=O)=O | 18.17
Cc1nc(CN2CCCN(C(=O)C(C)OCC3CC3)CC2)cs1 (stereo not given) | 0.6409
CCCOc1ccccc1CCCNc1ncnc2oc(C)nc12 | -6.613
CC(C)OCc1cccc(NC(=O)N(C)Cc2ncnn2C)c1 | -5.342
CNC(=O)[C@@]12CCO[C@@H]1CCN(Cc1ccc3c(c1)OCO3)C2.O=C(O)C(F)(F)F | 92.17
Cc1cnn(CCNCc2nccn2Cc2ccccc2)c1 | 6.467
COC[C@@]12CC[C@@H](N3CCOCC3)C[C@H]1CCN(c1ncccc1F)C2 | -2.051
Cc1nc(CNC(=O)NC2CCN(c3ncccc3Cl)C2)no1 (stereo not given) | -5.791
CN(C)C[C@@H]1CN(C(=O)c2cc(S(N)(=O)=O)ccc2F)C[C@@H]1CO | 8.109
CN(c1ncnc2c1CCC2)C1CCCN(c2cccnn2)C1 (stereo not given) | 4.941
Cc1cc(C)n(CC(C)NC(=O)C(C)(C)c2ccccc2F)n1 (stereo not given) | 6.546
Cl.Cl.Cn1cc(CN2CCc3c(CNC(=O)C4CC4)cncc3C2)cn1 | -6.421
